Only some compounds are listed: those with a hit (about 0.9% of all), similar ones and a draw of the others.
E coli growth-1: E. coli V3065 growth inhibition, primary screen, counter-screen for AddAB inhibitor project, absorbance, OD600 | 18 h | inhibition, % at 11.9 µM | 330,000 compounds, 0.27% hits;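 active means inhibition above the campaign's mean inhibition across all tested compounds plus 3 SD, cut at about 9.9% in these data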;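 further: uninfected addAB+ strain grown without phage in ampicillin broth; 0% = DMSO wells and 100% = ciprofloxacin 0.95 µg/ml wells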
Calb FLC: C. albicans growth inhibition with fluconazole, primary screen, CaCi-2 strain, Alamar Blue fluorescence; 300,000 compounds, 0.57% hits; C. albicans CaCi-2 (fluconazole-resistant clinical isolate) + fluconazole, 48 h; growth inhibition, % (concentration not given with the values); AID 1979, 2009;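 active means growth inhibition above about 58% in most replicates, limit read from the data, passing the limit was not always enough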;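 further: all wells also contain fluconazole at 8 µg/ml as a sub-toxic cotreatment; 0% = median of DMSO wells and 100% = median of geldanamycin control wells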
phage Ecoli inh: growth loss of phage-infected E. coli, primary screen, RecBCD inhibitor project, absorbance, with phage, HTS; inhibition, % at 11.9 µM; 360,000 compounds, 0.26% hits; AID 651602, 2012; in the data active means inhibition above about 11%
Tat export inh: E. coli Tat export inhibitors, primary screen, MC4100, TorA-mCherry reporter, fluorescence, single point; inhibition, % at 10 µM; 340,000 compounds, 0.036% hits; AID 488895, 2010;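 active means mean replicate inhibition at least 50% and at least half of replicates individually reaching 50%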;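 further: exported cargo escapes ClpAP degradation while cytoplasmic cargo is degraded and loses fluorescence; 0% = median of neutral control wells and 100% = median of NaSCN control wells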
E coli growth-2: E. coli growth inhibition, primary screen, OD600; AID 1053175, 2014; 330,000 compounds, 0.21% hits; Escherichia coli growth, 23 h; stronger effect = lower value; OD600 absorbance (concentration not given with the values);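 active means OD600 absorbance below the run mean of sample wells minus 3.6 SD, in any replicate, cut at about 0.56 in these data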
AddAB inh: growth inhibition of E. coli expressing H. pylori AddAB, primary screen, AddAB inhibitor project, absorbance; inhibition, % at 11.9 µM; 330,000 compounds, 0.29% hits; AID 435030, 2010; in the data active means inhibition above about 12%;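 further: 0% = vehicle wells of infected cells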
The depositor's hits bear a star; x = no result given; ! = not confirmed by another sample.

SMILES	E coli growth-1	Calb FLC	phage Ecoli inh	Tat export inh	E coli growth-2	AddAB inh
CCC(Oc1ccccc1)C(=O)Nc1ncc([N+](=O)[O-])s1 (stereo not drawn)	2	94*	6	-3	0.59	0
CC(=O)c1ccc(NS(=O)(=O)c2ccc(N)cc2)cc1	2	-4	4	-2	0.68	4
COc1ccc(OCc2cc(C(=O)N(C)C3CCOC3)no2)c(Cl)c1 (stereo not drawn)	0	-2	2	-8	0.65	2
COC(=O)NN=Cc1cc(Cl)c(OCc2ccccc2F)c(OC)c1	x	x	x	x	0.651	x
O=C(CSc1nnc(-c2ccccc2)n1-c1ccc(Cl)cc1)N/N=C/c1ccco1	11*	-15	4	4	x	-7
CC(CC(=O)Nc1ncc([N+](=O)[O-])s1)c1ccccc1 (stereo not drawn)	-2	92*	4	-12	0.6	7
Cc1ccc(C(=O)Nc2nnc(-c3ccco3)o2)cc1C	-3	-15	-4	-3	0.64	10
O=C(CN(Cc1ccccc1Cl)S(=O)(=O)c1ccc(Cl)cc1)NN=Cc1ccc(C(=O)O)cc1	x	x	x	x	0.701	x
CCCC1C(c2ccco2)NC(c2ccco2)CC1(C)O (stereo not drawn)	-1	89*	0	6	0.74	2
CC[n+]1c(C=C2C=C(C)OC(C)=C2)sc2ccccc21	x	108*	3	3	0.63	x
CC(=O)[C@]1(O)Cc2c(O)c3c(c(O)c2[C@@H](O[C@H]2C[C@H](N)[C@H](O)[C@H](C)O2)C1)C(=O)c1ccccc1C3=O	5	78*	x	x	x	4
O=c1[nH]c(=O)n([C@H]2C[C@H](O)[C@@H](CO)O2)cc1I	4	x	10	13	x	3
CC[n+]1c(/C=C2/C=C(C)CC(C)C2)sc2ccccc21 (stereo not drawn)	-4	7	5	-3	x	4
O=C(COc1ccc2ccccc2c1)NN=CC1CC=CCC1 (stereo not drawn)	x	x	x	x	0.658	x
Cc1nn(-c2ccccc2)c(C)c1-c1cc(C(=O)NN=Cc2cccnc2)[nH]n1	x	x	x	x	0.685	x
O=c1[nH]c(=O)n(C2CC(O)C(CO)O2)cc1F (stereo not drawn)	x	x	x	x	0.062*	x
O=c1oc2cc(O)ccc2s1	10.0*	-10	2	-1	x	8
CCOc1cccc(-c2c(C(=O)N/N=C(\C)c3ccccn3)nnn2-c2nonc2N)c1	-3	82*	0	5	x	1
COc1c(O)cc2oc(-c3ccc(O)cc3)cc(=O)c2c1O	-1	26	3	-7	0.63	3
CCCCN(CCCC)S(=O)(=O)c1ccc(C(=O)Nc2nnc(COC)o2)cc1	-3	88*	x	22	0.7	2
Oc1c(Br)cccc1C=NNc1c(F)c(F)c(F)c(F)c1F	x	x	x	x	0.689	x
COc1ccc(CNC(=O)CC(C)=NNC(=O)c2ccc([N+](=O)[O-])cc2Cl)cc1	x	x	x	x	0.635	x
CCN1C(=O)CSC1=NS(=O)(=O)c1ccc(C)cc1	x	x	x	x	0.691	x
CC(NC(=O)OCc1ccccc1)c1nnc(C(Cc2ccccc2)NC(=O)OC(C)(C)C)o1 (stereo not drawn)	x	x	x	x	0.67	x
O=C(NCCNC(=O)C(c1ccccc1)c1ccccc1)c1ccco1	-1	111*	3	-12	0.71	0
SMILES	E coli growth-1	Calb FLC	phage Ecoli inh	Tat export inh	E coli growth-2	AddAB inh
Cc1ccc(-n2c(-c3ccccc3)c[n+]3c2CCC3)cc1	0	96*	3	3	0.65	-3
S=C(NCCSCc1c(Cl)cccc1Cl)Nc1ccccc1	3	95*	5	5	0.72	2
O=C(/C=C/c1ccccc1)NC(=S)Nc1ccc(N2CCOCC2)c(Cl)c1	0	111*	4	0	0.7	5
O=C(COc1ccc(Cl)cc1)Nc1ncc([N+](=O)[O-])s1	x	98*	3	-5	0.66	x
Fc1ccc(NC(=S)Nc2ccc(Cl)cc2)cc1	-1	-1	6	7	0.52*	1
O=C(Nc1nnc(-c2ccco2)o1)c1ccc(Cl)cc1	3	102*	-2	2	0.44*	9
COc1cccc2c1C(=O)c1c(O)c3c(c(O)c1C2=O)C[C@@](O)(C(C)=O)C[C@@H]3O[C@H]1C[C@H](N)[C@H](O)[C@H](C)O1	x	x	5	-22	x	x
CCN(CC)c1ccc2cc(-c3nc4ccccc4[nH]3)c(=O)oc2c1	0	33	x	2	0.67	0
CCCCNC(=O)NCC(=O)Nc1ccc(F)c(F)c1	-2	-2	1	11	0.69	-2
Cc1csc2ncnc(NCCc3ccccn3)c12	-2	98*	2	-10	0.66	-2
CCCCN(C)CCn1c(=S)[nH]c2ncccc2c1=O	3	20	4	51*	0.68	0
O=C(CSc1ccc(Cl)cc1)Nc1nnc(-c2ccco2)o1	-3	84*	-6	-3	0.64	-2
CN(Cc1ccccc1)S(=O)(=O)c1ccc(C(=O)Nc2nnc(C3CC3)o2)cc1	-4	85*	x	6	0.69	-1
c1csc(CNc2ncnc3sccc23)c1	2	85*	2	0	0.66	0
CN(N=Cc1cc(Br)cc(Br)c1O)c1cccc(C(F)(F)F)n1	x	x	x	x	0.701	x
O=C(O)COc1ccccc1C(Nc1cccnc1)c1cc(Cl)c2cccnc2c1O (stereo not drawn)	x	100*	x	11	0.65	x
NC1=NC(=O)C(=Cc2cccc(-c3ccc(S(N)(=O)=O)cc3)c2)S1	x	x	x	x	0.662	x
COc1ccc(-n2c(-c3ccc(Br)cc3)c[n+]3c2CCC3)cc1	-4	-5	3	-5	x	-1
O=C(CNC(=S)N(CCCN1CCOCC1)Cc1cccs1)NCCN1CCOCC1	2	-3	2	-3	0.67	5
Fc1cccc(NC(=S)Nc2ccc(Br)cc2)c1	0	-14	7	-12	0.49*	2
O=C(CNC(=S)N(CCCN1CCOCC1)Cc1cccs1)N1CCCC1	1	-5	2	-4	0.54*	1
CC1CN(c2nc3nonc3nc2N2CCSCC2)CC(C)O1 (stereo not drawn)	x	x	x	x	0.71	x
O=C(NC(c1ccccc1)c1cc(Cl)c2cccnc2c1O)c1cccnc1 (stereo not drawn)	0	92*	2	x	x	4
CCN1CCN(C(=O)NC(C(=O)NC2C(=O)N3C(C(=O)O)=C(CSc4nnnn4C)CSC23)c2ccc(O)cc2)C(=O)C1=O (stereo not drawn)	x	x	x	x	0.061*	x
CCOC(=O)C1C2COc3ccc(C)cc3C2N2C(=O)c3ccc(Cl)cc3NC(=O)[C@@]12C (stereo partly drawn)	x	x	x	x	0.7	x
O=C(Cc1ccc(Cl)cc1)Nc1ncc([N+](=O)[O-])s1	x	60	8	7	0.64	x
O=C(OCn1ncc(Cl)c(Cl)c1=O)c1ccc(C(F)(F)F)cc1	x	106*	1	-16	0.65	x
COc1ccc(-n2c(-c3ccc(Br)cc3)c[n+]3c2SC(C)C3)cc1 (stereo not drawn)	-1	88*	3	-7	0.73	1
CC(=O)NS(=O)(=O)c1ccc(N)cc1	10*!	x	6	12	0.7	-2

Compound activity from PubChem BioAssay.
